Measured values published in PubChem BioAssay.
Calls of active or inactive are those of the source.

Assays:
[1] = system: Plasmodium falciparum Sir2 (PF13_0152, Sir2A); experiment: Plasmodium falciparum Sir2A binding compounds – biochemical, small-molecule microarray, 635 nm fluorescence, primary screen (AID 1098); conditions: fluorescence 635 nm, higher = more signal;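 note: score merges spot fluorescence intensity with its signal-to-noise ratio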
[2] = probe aDKK1 binding to arrayed compounds – biochemical, biotinylated probe, 635/667 nm fluorescence, primary screen (AID 1099); conditions: small-molecule microarray, higher = more signal;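 note: score merges 667nm spot fluorescence with signal to noise across triplicate slides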
[3] = probe aCHRDL2 binding to arrayed compounds – biochemical, biotinylated probe, 635/667 nm fluorescence, primary screen (AID 1100); conditions: small-molecule microarray, higher = more signal
[4] = change in splice reporter luminescence, either direction, cell-based, HEK293, spliceosome inhibition project, primary screen (AID 1101); conditions: HEK293 splicing luciferase reporter, 24 h, higher = more signal, called active from +8 up or from −8 down;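 note: HEK293 cells carrying a splicing-competent luciferase reporter gene; test concentration not given here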
[5] = target: Fibroblast growth factor 10 (Homo sapiens) (UniProt O15520); experiment: compounds binding fibroblast growth factor 10 – biochemical, small-molecule microarray, 635 nm fluorescence, primary screen (AID 1102); conditions: FGF10 binding, fluorescence 635 nm, higher = more signal
Fibroblast growth factor 10 (Homo sapiens), sequence (O15520 whole entry, looked up): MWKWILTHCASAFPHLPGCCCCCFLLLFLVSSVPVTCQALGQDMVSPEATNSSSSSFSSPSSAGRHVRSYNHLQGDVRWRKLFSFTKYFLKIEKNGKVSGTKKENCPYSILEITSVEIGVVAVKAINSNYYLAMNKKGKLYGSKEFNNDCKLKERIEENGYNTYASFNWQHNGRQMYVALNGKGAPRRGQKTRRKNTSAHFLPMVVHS

[6] = system: glycogen synthase kinase-3 (GSK3A per assay name; protocol says GSK3B); experiment: compounds binding glycogen synthase kinase-3 – biochemical, small-molecule microarray, 635 nm fluorescence, GSK3A, primary screen (AID 1103); conditions: fluorescence 635 nm, higher = more signal; note: the record names both GSK3A and GSK3B
[7] = target: Epidermal growth factor receptor (Homo sapiens) (UniProt P00533); experiment: compounds binding epidermal growth factor receptor – biochemical, small-molecule microarray, 635 nm fluorescence, primary screen (AID 1104); conditions: EGFR binding, higher = more signal;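 note: score merges 667 nm emission intensity with spot signal to noise over triplicate slides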
Epidermal growth factor receptor (Homo sapiens), sequence (P00533 whole entry, looked up): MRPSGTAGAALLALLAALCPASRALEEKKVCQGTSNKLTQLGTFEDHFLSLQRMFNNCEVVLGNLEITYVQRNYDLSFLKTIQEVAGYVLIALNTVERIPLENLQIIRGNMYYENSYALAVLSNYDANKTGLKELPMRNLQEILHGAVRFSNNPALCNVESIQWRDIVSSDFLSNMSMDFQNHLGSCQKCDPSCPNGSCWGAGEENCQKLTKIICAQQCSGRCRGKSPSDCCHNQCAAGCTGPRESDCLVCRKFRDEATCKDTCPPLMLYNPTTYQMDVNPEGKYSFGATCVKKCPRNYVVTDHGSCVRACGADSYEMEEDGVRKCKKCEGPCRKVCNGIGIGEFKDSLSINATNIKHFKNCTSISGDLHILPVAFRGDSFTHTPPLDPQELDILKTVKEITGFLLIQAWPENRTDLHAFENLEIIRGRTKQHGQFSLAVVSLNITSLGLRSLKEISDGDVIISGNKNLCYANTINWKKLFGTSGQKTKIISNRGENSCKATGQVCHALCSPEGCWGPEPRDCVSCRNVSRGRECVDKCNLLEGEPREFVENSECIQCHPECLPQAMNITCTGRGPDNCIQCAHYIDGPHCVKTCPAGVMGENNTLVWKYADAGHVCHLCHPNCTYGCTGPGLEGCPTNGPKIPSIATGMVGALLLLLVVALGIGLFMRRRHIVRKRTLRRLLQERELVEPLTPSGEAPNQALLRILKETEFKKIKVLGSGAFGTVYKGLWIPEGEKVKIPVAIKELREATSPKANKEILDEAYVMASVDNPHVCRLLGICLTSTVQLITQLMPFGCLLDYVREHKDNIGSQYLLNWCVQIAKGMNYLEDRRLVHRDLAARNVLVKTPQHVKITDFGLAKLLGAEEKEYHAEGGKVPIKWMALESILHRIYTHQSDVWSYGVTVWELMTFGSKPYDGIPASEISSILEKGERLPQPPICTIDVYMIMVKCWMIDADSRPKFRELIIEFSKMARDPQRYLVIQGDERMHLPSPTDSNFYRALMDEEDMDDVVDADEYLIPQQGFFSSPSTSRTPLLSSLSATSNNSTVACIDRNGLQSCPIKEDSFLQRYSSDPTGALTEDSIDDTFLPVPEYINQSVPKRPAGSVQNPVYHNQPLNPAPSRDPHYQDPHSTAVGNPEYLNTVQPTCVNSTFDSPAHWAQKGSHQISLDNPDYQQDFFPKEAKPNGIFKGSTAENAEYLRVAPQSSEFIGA

[8] = target: Follistatin-related protein 3 (Homo sapiens) (UniProt O95633); experiment: compounds binding follistatin-related protein 3 – biochemical, small-molecule microarray, 635 nm fluorescence, primary screen (AID 1105); conditions: FSTL3 binding, higher = more signal;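 note: score merges emission near 667 nm and signal to noise per printed spot across three slides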
Follistatin-related protein 3 (Homo sapiens), sequence (O95633 whole entry, looked up): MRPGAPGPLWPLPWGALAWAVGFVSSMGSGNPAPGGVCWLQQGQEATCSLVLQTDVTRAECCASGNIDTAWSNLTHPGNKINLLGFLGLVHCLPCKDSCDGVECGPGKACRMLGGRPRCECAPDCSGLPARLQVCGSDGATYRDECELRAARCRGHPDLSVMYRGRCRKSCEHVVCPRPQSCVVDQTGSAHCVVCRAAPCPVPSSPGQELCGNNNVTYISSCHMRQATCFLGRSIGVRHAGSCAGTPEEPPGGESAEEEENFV

[9] = target: Dickkopf-related protein 1 (Homo sapiens) (UniProt O94907); experiment: small molecules binding DKK1 protein – biochemical, small-molecule microarray, 635 nm fluorescence scan, primary screen (AID 1106); conditions: higher = more signal;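 note: score merges emission near 667 nm with signal to noise over three replicate slides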
Dickkopf-related protein 1 (Homo sapiens), sequence (O94907 whole entry, looked up): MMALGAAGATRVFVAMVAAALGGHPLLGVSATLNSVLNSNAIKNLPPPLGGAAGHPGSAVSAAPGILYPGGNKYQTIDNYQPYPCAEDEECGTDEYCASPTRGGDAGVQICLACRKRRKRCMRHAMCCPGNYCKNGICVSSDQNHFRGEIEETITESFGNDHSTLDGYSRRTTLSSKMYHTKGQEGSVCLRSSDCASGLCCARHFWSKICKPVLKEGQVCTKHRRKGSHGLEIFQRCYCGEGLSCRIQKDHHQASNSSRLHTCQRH

[10] = system: Inhibin beta A chain (activin A); experiment: small molecules binding activin A – biochemical, small-molecule microarray, 635 nm fluorescence scan, primary screen (AID 1107); conditions: INHBA, higher = more signal;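 note: mouse activin A protein probed at 4.33 µg/mL on printed slides; score merges bound-protein fluorescence near 667 nm with spot signal-to-noise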
[11] = system: Human papillomavirus type 1a protein E7 (residues 44-93); experiment: small molecules binding HPV E7 44-93 – biochemical, small-molecule microarray, residues 44-93, 635 nm fluorescence, primary screen (AID 1108); conditions: fluorescence 635 nm, higher = more signal;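 note: E7 fragment applied at 1 µg/mL in TBST for 1 h at 4 C; score combines spot fluorescence with its signal to noise ratio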
[12] = hepatitis C replication reporter changes, two-sided – Huh7 cells, luciferase reporter, HCV replication inhibitor project, primary screen (AID 1109); conditions: Huh7 HCV replicon luciferase reporter, 48 h; higher = more signal;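 note: huh7 hepatoma cells harbouring a luciferase neomycin HCV replicon reporter; luciferase luminescence as measure of HCV replicon replication; test concentration not given here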
[13] = target: Left-right determination factor 2 (Homo sapiens) (UniProt O00292); experiment: small molecules binding LEFTY2 protein – biochemical, small-molecule microarray, 635 nm fluorescence scan, primary screen (AID 1110); conditions: higher = more signal
Left-right determination factor 2 (Homo sapiens), sequence (O00292 whole entry, looked up): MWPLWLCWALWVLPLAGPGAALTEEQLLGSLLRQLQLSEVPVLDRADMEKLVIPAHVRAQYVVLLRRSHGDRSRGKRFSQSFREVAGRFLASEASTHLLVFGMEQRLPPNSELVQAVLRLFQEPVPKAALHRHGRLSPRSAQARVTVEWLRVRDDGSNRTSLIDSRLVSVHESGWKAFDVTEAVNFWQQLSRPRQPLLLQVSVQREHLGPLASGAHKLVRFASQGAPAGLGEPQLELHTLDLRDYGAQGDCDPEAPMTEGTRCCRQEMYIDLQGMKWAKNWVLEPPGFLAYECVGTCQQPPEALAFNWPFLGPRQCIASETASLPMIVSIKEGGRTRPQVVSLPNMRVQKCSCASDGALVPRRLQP

[14] = target: Calmodulin-1 (Homo sapiens) (UniProt P0DP23); experiment: small molecules binding calmodulin-1 with EGTA – biochemical, small-molecule microarray, Cy5-labelled CALM1, profiling panel (AID 1111); conditions: Cy5-CALM1 binding fluorescence, higher = more signal;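 note: labelled calmodulin applied in Tris saline Tween buffer holding calcium plus EGTA and DTT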
[15] = target: Calmodulin-1 (Homo sapiens) (UniProt P0DP23); experiment: small molecules binding Ca-loaded calmodulin-1 – biochemical, small-molecule microarray, Cy5-labelled CALM1, plus calcium, artefact control for SMM control-protein annotation, profiling panel (AID 1112); conditions: Cy5-CALM1 binding fluorescence, higher = more signal;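 note: score merges spot fluorescence with signal to noise from triplicate slides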
[16] = probe aWnt5a binding to arrayed compounds – biochemical, biotinylated probe, 635/667 nm fluorescence, primary screen (AID 1113); conditions: small-molecule microarray, higher = more signal;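 note: score merges 667 nm fluorescence intensity with signal-to-noise per printed feature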
[17] = probe aShh binding to arrayed compounds – biochemical, biotinylated probe, 635/667 nm fluorescence, primary screen (AID 1114); conditions: small-molecule microarray, higher = more signal;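 note: probe is biotin-labelled aShh protein from a stem cell growth factor screen; measures binding of labelled protein to compounds printed on the slide; score merges feature fluorescence at 667 nm with signal-to-noise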
[18] = probe aNog binding to arrayed compounds – biochemical, biotinylated probe, 635/667 nm fluorescence, primary screen (AID 1115); conditions: small-molecule microarray, higher = more signal;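 note: probe is biotinylated aNog protein used at 0.15 µg/mL for 1 h at 4 C; z-score combines 667 nm fluorescence of each spot with its signal to noise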
[19] = target: Torsin-1A-interacting protein 1 (Homo sapiens) (UniProt Q5JTV8); experiment: compound microarray binding of lysate hLAP1 – cell lysate, small-molecule microarray, COS7 lysate, 635/667 nm fluorescence, primary screen (AID 1116); conditions: 635 nm fluorescence, higher = more signal
Torsin-1A-interacting protein 1 (Homo sapiens), sequence (Q5JTV8 whole entry, looked up): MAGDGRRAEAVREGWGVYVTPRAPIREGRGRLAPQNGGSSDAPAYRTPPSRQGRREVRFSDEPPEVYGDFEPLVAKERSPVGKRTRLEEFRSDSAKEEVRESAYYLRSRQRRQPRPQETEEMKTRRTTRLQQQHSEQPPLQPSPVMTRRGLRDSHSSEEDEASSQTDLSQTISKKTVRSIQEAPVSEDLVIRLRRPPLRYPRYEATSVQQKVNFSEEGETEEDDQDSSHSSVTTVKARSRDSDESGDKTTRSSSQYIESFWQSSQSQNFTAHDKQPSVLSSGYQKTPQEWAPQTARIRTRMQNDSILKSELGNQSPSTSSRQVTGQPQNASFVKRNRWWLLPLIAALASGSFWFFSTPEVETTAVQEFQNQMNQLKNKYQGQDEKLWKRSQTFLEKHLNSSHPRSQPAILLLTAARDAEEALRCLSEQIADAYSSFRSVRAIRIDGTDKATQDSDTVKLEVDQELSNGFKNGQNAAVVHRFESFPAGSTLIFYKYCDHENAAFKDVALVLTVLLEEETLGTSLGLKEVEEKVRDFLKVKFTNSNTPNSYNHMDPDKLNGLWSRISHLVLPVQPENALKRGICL

[20] = target: Alpha-bungarotoxin (Bungarus multicinctus) (UniProt P60615); experiment: compounds binding labelled alpha-BTX control protein – biochemical, small-molecule microarray, Alexa647 label, 635/667 nm fluorescence, artefact control for SMM control protein annotation, profiling panel (AID 1117); conditions: alpha-BTX-A647 binding fluorescence, higher = more signal
Alpha-bungarotoxin (Bungarus multicinctus), sequence (P60615 whole entry, looked up): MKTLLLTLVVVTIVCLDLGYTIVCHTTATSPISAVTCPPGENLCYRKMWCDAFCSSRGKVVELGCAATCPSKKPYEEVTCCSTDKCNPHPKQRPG

Compound	composite z-score [1]	composite z-score [2]	composite z-score [3]	z-score [4]	composite z-score [5]	composite z-score [6]	composite z-score [7]	composite z-score [8]	composite z-score [9]	composite z-score [10]	composite z-score [11]	z-score [12]	composite z-score [13]	composite z-score [14]	composite z-score [15]	composite z-score [16]	composite z-score [17]	composite z-score [18]	composite z-score [19]	composite z-score [20]
O=C1N(Cc2ccccc2)c2ccccc2C[C@@]12COC(c1ccc(OCCCO)cc1)=N2	1.32	1.79	1.12	-0.136 (inactive)	0.596	1.31	-0.433	0.0633	-0.318	1.13	1.24	-1.08	-0.56	0.993	0.749	0.02	0.0018	1.39	1.58	0.802
C=CCNC(=O)[C@H]1[C@@H]2C(=O)O[C@@H](c3ccccc3)[C@@H](c3ccccc3)N2[C@@H](c2ccc(OCCO)cc2)[C@]12C(=O)Nc1ccccc12	1.39	-0.106	0.747	-0.152 (inactive)	-0.0719	0.164	-0.129	0.227	-0.939	-0.329	1.39	-1.4	-0.514	1.85	0.345	-0.0405	-0.0505	0.666	1.87	1.4
C=C(C)[C@@H]1CC=C(C(O)C2C=CC3C(=O)N(c4ccccc4)C(=O)C3N2Nc2ccc([N+](=O)[O-])cc2)CC1 (stereo not given in full)	-0.0606	0.32	0.822	-0.682 (inactive)	1.27	1.31	0.613	1.44	-0.103	0.883	1.46	-0.315	1.26	-0.0515	0.261	-0.0222	-0.0119	1.24	-0.151	0.839
O=C(NCc1ccccc1)[C@@H]1c2ccccc2C(=O)N(Cc2ccc(OC(F)(F)F)cc2)[C@H]1c1ccc(CO)cc1	1.34	0.658	-0.0614	-1.19 (inactive)	-0.354	0.37	-0.942	-0.88	-0.808	-0.187	0.259	-1.1	-0.725	-0.437	0.284	-0.0735	-0.0813	0.868	1.15	-0.0863
COC(=O)[C@@]1(Cc2ccc(F)cc2)[C@H]2c3cc(C(=O)N4CCCC4)n(Cc4cc(F)cc5c4OCOC5)c3C[C@H]2CN1C(=O)c1ccccc1	0.672	1.14	1.06	-0.844 (inactive)	0.762	-0.0785	0.0228	1.3	-0.334	0.888	-0.0014	-2.1	-0.285	1.37	1.05	0.179	0.184	-0.694	-0.415	0.92
O=C1[C@@H]2[C@@H](CC(COc3ccccc3)=C([C@H](O)CCc3ccccc3)[C@@H]2CO)C(=O)N1Cc1ccccc1	0.764	-0.0833	-0.264	0.187 (inactive)	0.408	-0.0949	0.256	0.679	0.286	0.343	0.778	-2.21	0.399	0.615	-0.346	-0.1	-0.0553	-0.172	0.47	0.495
CN1C(=O)C2C=CC(C(O)c3ccc(-c4ccccc4)s3)N(NC(=O)OC(C)(C)C)C2C1=O (stereo not given)	0.871	0.625	1.04	2.11 (inactive)	0.171	0.484	0.609	1.02	0.207	0.86	0.399	-0.204	0.285	2.28	0.902	0.055	-0.279	1.38	1.52	1.62
COC(=O)C(CC#Cc1ccc2c(c1)[C@]1(C(=O)N2)[C@H](C(=O)N2CCc3cc(OC)c(OC)cc3C2)[C@H]2C(=O)O[C@H](c3ccccc3)[C@H](c3ccccc3)N2[C@@H]1c1ccccc1OCCO)C(=O)OC	1.3	0.581	0.623	0.234 (inactive)	0.954	1.34	0.529	1.28	0.627	-0.592	-0.099	-2.09	0.815	1.02	-0.509	-0.0161	-0.0289	0.682	1.59	2.65
COc1cc(CO)cc(I)c1O[C@H]1C=C(C(=O)NCCO)C[C@@H]2O[C@H]12	0.6	0.298	0.0558	1 (inactive)	1.77	1.33	0.989	1.45	1.34	0.643	1.4	-1.32	0.873	3.38	1.48	0.055	-0.352	-0.646	1.94	2.81
Cc1ccc(C(C)CC(O)C2C=CC3C(=O)N(C)C(=O)C3N2Nc2ccccc2)o1 (stereo not given)	0.84	0.169	0.778	1.27 (inactive)	1.19	1.25	1	1.39	0.593	0.989	1.4	-0.955	0.79	0.0895	-0.0452	-0.0057	-0.0769	-0.213	0.163	0.6
CCOC(=O)C[C@H]1[C@H](OC(=O)Cc2ccc3c(c2)OCO3)[C@@H](NC(=O)Cc2ccc(OC)cc2)c2cc(OCCCO)ccc2N1C(=O)Cc1ccc(OC)cc1	0.132	-0.0514	-0.178	-2.07 (inactive)	0.205	0.157	-0.141	0.0597	-0.141	0.177	0.221	-1.05	-0.261	0.824	0.0314	-0.147	-0.14	0.118	0.664	-0.105
